Compounds without any hit were thinned out: in the full panel of roughly 83,000, 20% have a hit.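 Negative percent growth values reflect cell death: -40 means 40% of the cells present at the start died, and -100 means all died.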 Values without a mark were called inactive. Active and inactive are the calls of the source. How the source made its calls: active means growth percent below 10; inactive means the rest.
Legend:
Experiment in all cases: NCI-60 one-dose screen, 48 h (100 = growth as untreated, 0 = no growth, -100 = all killed)
Conditions in all cases: 10 µM unless noted
NCI/ADR-RES ovarian = system: NCI/ADR-RES ovarian
T-47D breast = system: T-47D breast
BT-549 breast = system: BT-549 breast
MDA-MB-435 melanoma = system: MDA-MB-435 melanoma
SW-620 colon = system: SW-620 colon
HCC-2998 colon = system: HCC-2998 colon
KM12 colon = system: KM12 colon
HCT-116 colon = system: HCT-116 colon
MCF7 breast = system: MCF7 breast

Compound | growth (NCI/ADR-RES ovarian) | growth (T-47D breast) | growth (BT-549 breast) | growth (MDA-MB-435 melanoma) | growth (SW-620 colon) | growth (HCC-2998 colon) | growth (KM12 colon) | growth (HCT-116 colon) | growth (MCF7 breast)
CC(=O)O[C@H](C[C@H](C(C)C)N(C)C(=O)[C@@H](NC(=O)[C@H]1CCCN1C)C(C)C)c1nc(C(=O)N[C@@H](Cc2ccccc2)C[C@H](C)C(=O)O)c(C)s1 | 5.87% (active) | 50.6% | -22.7% (active) | -5.47% (active) | 25.1% | 21.9% | 8.49% (active) | – | –
O=c1[nH]c2ccc([N+](=O)[O-])cc2c(=O)o1 | 101% | 111% | 95.3% | 111% | 105% | 102% | 106% | 103% | –
CCOC(=O)[C@@H](C)C[C@H](Cc1ccccc1)NC(=O)c1csc([C@@H](C[C@H](C(C)C)N(C)C(=O)CNC(=O)[C@H]2CCCCN2C)OC(C)=O)n1 | 74.7% | 47.5% | 30.9% | -63.8% (active) | 24.5% | 8.98% (active) | 12% | 3.7% (active) | –
O=C(CC1(O)C(=O)N(Cc2ccccc2)c2ccc(Cl)cc21)c1ccc(C(=O)NCC2CCC3(CC2)OOC2(CCCCC2)OO3)cc1 (configuration not stated) | -42.7% (active) | -56% (active) | 11.8% | -67.8% (active) | -56.5% (active) | 67.6% | -67.3% (active) | 3.72% (active) | –
CC(=O)c1ccc(C(=O)NCC2CCC3(CC2)OOC2(CCCCC2)OO3)cc1 | 17.4% | 53.9% | 91.9% | 88% | 22.1% | 108% | 69.7% | 79% | –
c1ccc(CSC(c2ccccc2)c2ccccc2)cc1 | 106% | 117% | 116% | 114% | 103% | 107% | 106% | 89.8% | –
CCOC(=O)C(Cc1ccc(N(CCCl)CCCl)cc1)NC(=O)C(CC(C)C)NC(C)=O (configuration not stated) | 46.6% | 22.5% | 65% | 44.4% | – | 50.8% | 71.6% | 23.6% | 21.3%
COC(=O)CCC1=C(C)c2cc3[n-]c(cc4nc(cc5[n-]c(cc1n2)c(CCC(=O)OC)c5C)C=C4C)cc3C.[Cd+2] | 83.5% | 42.7% | -31.9% (active) | 23.1% | – | 95.9% | 13.3% | 79.8% | 26.9%
CC1CCCC(C[N+](C)(C)C)C1=O (configuration not stated) | 107% | 84.5% | 125% | 106% | 109% | 102% | 109% | 109% | –
COc1cc2ncnc(Nc3ccc(F)c(Cl)c3)c2cc1OCC(=O)N1CCN(C)CC1 | 86.7% | 70% | 89.6% | 102% | 105% | 102% | 96.4% | 91.3% | –
COc1cc(/C=C\c2cc(OC)c(OC)c(OC)c2)cc(NS(=O)(=O)c2cccc(Cl)c2)c1OC | 7.73% (active) | 93.1% | 24.1% | -20.2% (active) | 25.4% | 13.9% | 5.83% (active) | 2.62% (active) | –
CCCC[C@H](NC(=O)[C@H]1CCCN1C)C(=O)N(C)[C@H](C[C@@H](OC(C)=O)c1nc(C(=O)N[C@@H](Cc2ccccc2)C[C@H](C)C(=O)OCC)cs1)C(C)C | 7.13% (active) | 54.4% | -21.7% (active) | -28.6% (active) | 22.1% | 14.2% | 13.6% | – | –
CCn1c2ccccc2c2cc(C(=O)c3cccc4c3CCCN4)ccc21 | 92.7% | 104% | 98.1% | 97.6% | 96.1% | 104% | 94.9% | 105% | –
CCOC(=O)[C@@H](C)C[C@H](Cc1ccccc1)NC(=O)c1csc([C@@H](C[C@H](C(C)C)N(C)C(=O)[C@H](CCC(C)C)NC(=O)[C@H]2CCCCN2C)OC(C)=O)n1 | 4.75% (active) | 64.9% | -24.5% (active) | -1.75% (active) | 25.4% | 10% | 13.9% | – | –
CC(C)=CCC[C@H](C(=O)O)[C@@H]1CC[C@]2(C)C3=C(CC[C@@]12C)[C@@]1(C)CC[C@H](O)C(C)(C)[C@@H]1CC3 | 102% | 92.5% | 75.2% | 103% | 105% | 100% | 99.7% | 78.5% | –
